Laboratory results taken from ChEMBL document CHEMBL3988442, “University of Dundee, Small-Polar-MMV Screening Library” (2021).
The campaign covered roughly 48,000 compounds. About 13,000 (27%) showed an effect of 50% or more. This is one part of the list.

test system: Wolbachia pipientis; test: Anti-Wolbachia Cell-Based Screen; format: functional; parameters: scale not given: in the data most compounds retested in dose-response had high values; settings: 5 µM

**Q.** How did the “Percent Effect” value turn out when `COCCCSc1ccc(NCc2ccc(C)cn2)cc1` was run?
**A.** The value was -7.055%.

**Q.** With `CSc1ccc(CN(C(=O)c2cc(=O)[nH]c(=O)[nH]2)C2CC2)cc1` as the compound, how does the “Percent Effect” value read?
**A.** Its value is 1.499%.

**Q.** How did the “Percent Effect” value turn out when `Cc1nc(O)c2nnn(C[C@H]3CCCN3C(=O)c3cccs3)c2n1` was run?
**A.** The value was 86.95%.

**Q.** With `Cc1nc(CN2CCC23CCN(Cc2ccoc2)CC3)cs1` as the compound, how does the “Percent Effect” value read?
**A.** Its value is 97.06%.

**Q.** `CCCc1nncn1-c1cc(OC)ccc1OC` was tested. Which “Percent Effect” value did it give?
**A.** The value was -4.578%.

**Q.** `CCOc1cc(C(=O)N2CC=C(c3ccc(O)cc3)CC2)ccn1` was tested. Which “Percent Effect” value did it give?
**A.** The value was -12.82%.

**Q.** How did the “Percent Effect” value turn out when `CC(NC(=O)N1CCc2ccccc21)c1nncn1C` (stereo not drawn) was run?
**A.** Its value is -4.094%.

**Q.** How did the “Percent Effect” value turn out when `C[C@@H]1CN(c2cc(N3CCC(O)CC3)ncn2)C[C@@]1(O)C1CC1` was run?
**A.** Its value is -16.8%.

**Q.** For `CCCc1nnc(N[C@H](C)c2ccc(OC)cc2)o1`, which “Percent Effect” value is on record?
**A.** The value was -12.73%.

**Q.** With `COc1c(C2CCCN2Cc2cc(C)no2)c(C)nn1C` (stereo not drawn) as the compound, how does the “Percent Effect” value read?
**A.** Its value is -10.58%.

**Q.** `Fc1ccc(-c2nnc(CN3CCCC(Cn4cncn4)C3)o2)cc1` (stereo not drawn) was tested. Which “Percent Effect” value did it give?
**A.** The value was 112.2%.

**Q.** Which “Percent Effect” value does the source give for `Cc1ncsc1C(=O)NC1CCN(CC(=O)N(C)c2ccccc2)CC1` here?
**A.** The value was -1.351%.

**Q.** `CCc1csc(CNC2CCN(Cc3ccccc3)C2)n1` (stereo not drawn) was tested. Which “Percent Effect” value did it give?
**A.** The value was -41.87%.

**Q.** How did the “Percent Effect” value turn out when `CCN1CC(COc2ccc(OC)cc2)Oc2ccncc2S1(=O)=O` (stereo not drawn) was run?
**A.** Its value is 109.7%.

**Q.** `CCc1noc(CN(C)C(=O)C(C)(C)Oc2cccc(Cl)c2)n1` was tested. Which “Percent Effect” value did it give?
**A.** Its value is 11.07%.

**Q.** For `Cc1ccc2c(-c3nc4c([nH]3)CCNC4C(=O)O)cccc2n1` (stereo not drawn), which “Percent Effect” value is on record?
**A.** The value was 0.6964%.

**Q.** Which “Percent Effect” value does the source give for `O=C(O)C(F)(F)F.O=C(O)C(F)(F)F.c1cc(CN2Cc3nccn3CC(Cn3cncn3)C2)ccn1` (stereo not drawn) here?
**A.** Its value is 106.6%.

**Q.** How did the “Percent Effect” value turn out when `CC1(C)CNC(=O)c2nc(CCN3CCOCC3)[nH]c2C1` was run?
**A.** The value was -31.15%.

**Q.** With `CC(NC(=O)c1ccc(=O)n(C)c1)c1ccc(OCC2CC2)c(F)c1` (stereo not drawn) as the compound, how does the “Percent Effect” value read?
**A.** The value was 7.042%.

**Q.** For `CN(Cc1cccc2cccnc12)C1CCS(=O)(=O)C1.O=C(O)CC(O)(CC(=O)O)C(=O)O` (stereo not drawn), which “Percent Effect” value is on record?
**A.** The value was 164.7%.

**Q.** `O=C(O)C(F)(F)F.c1ccc(CN2Cc3[nH]nc(COCC4CC4)c3C2)nc1` was tested. Which “Percent Effect” value did it give?
**A.** The value was -4.447%.

**Q.** Which “Percent Effect” value does the source give for `CN(C)c1cnn(CC(=O)N2Cc3ccccc3C2)c(=O)c1` here?
**A.** The value was 8.607%.

**Q.** How did the “Percent Effect” value turn out when `COc1ccccc1N1CCC(CNC(=O)N(C)Cc2ccco2)C1` (stereo not drawn) was run?
**A.** Its value is 0.07203%.

**Q.** With `CSCC(C)(O)CNC(=O)c1ccc(Br)cc1F` (stereo not drawn) as the compound, how does the “Percent Effect” value read?
**A.** The value was 2.874%.

**Q.** For `O=C(O)C(F)(F)F.O=C(O)C(F)(F)F.O=C(O)C(F)(F)F.O=C(O)C(F)(F)F.c1ccc(CN2CCc3c(COCc4ccncc4)cncc3C2)nc1`, which “Percent Effect” value is on record?
**A.** Its value is 100.9%.

**Q.** For `CCN(CC)c1ccc(NC(=O)NCC2(C(N)=O)CCOCC2)cn1`, which “Percent Effect” value is on record?
**A.** The value was -0.5907%.

**Q.** How did the “Percent Effect” value turn out when `Cc1ccn2ncc(C(=O)N3CCCC(n4nc(C)nc4C)C3)c2n1` (stereo not drawn) was run?
**A.** The value was 0.3182%.

**Q.** For `CCC(O)CN1CCN(C(=O)c2sccc2C2CC2)CC1` (stereo not drawn), which “Percent Effect” value is on record?
**A.** The value was 131.2%.

**Q.** Which “Percent Effect” value does the source give for `CN(C(=O)CN1CCCC1c1cnn(C)c1)C1(C#N)CCCCC1` (stereo not drawn) here?
**A.** Its value is 17.82%.

**Q.** Which “Percent Effect” value does the source give for `Cc1nc(C)n(CC2CCCCN2CC(=O)N(C)Cc2ccco2)n1` (stereo not drawn) here?
**A.** The value was -3.611%.

**Q.** For `CCn1cc(CN2CCCC2c2nc(-c3ccccc3)no2)cc1C#N` (stereo not drawn), which “Percent Effect” value is on record?
**A.** Its value is -29.44%.

**Q.** Which “Percent Effect” value does the source give for `CNCCNc1ccc(-c2nc(-c3cccc(OC)c3OC)no2)cn1` here?
**A.** The value was -9.505%.

**Q.** Which “Percent Effect” value does the source give for `O=C(Cn1nc2ccccc2n1)N1CCCC(O)(CN2CCCC2)C1` (stereo not drawn) here?
**A.** Its value is -26.39%.

**Q.** `CCn1c(CC2CCN(C(=O)c3cc(C(C)C)n[nH]3)CC2)n[nH]c1=O` was tested. Which “Percent Effect” value did it give?
**A.** The value was -9.861%.

**Q.** For `C[C@@H]1CN(C(=O)c2cn(CCN3CCCCC3)nn2)C[C@H](C)O1`, which “Percent Effect” value is on record?
**A.** Its value is -14.27%.

**Q.** For `NC(=O)CN1CCN(c2ccnc3c(F)ccc(F)c23)CC1`, which “Percent Effect” value is on record?
**A.** Its value is 3.08%.

**Q.** Which “Percent Effect” value does the source give for `O=C(Cc1cccs1)NCC1Cn2nnc(-c3ccoc3)c2CO1` (stereo not drawn) here?
**A.** The value was 6.925%.

**Q.** `COCC1c2nnn(CC3CC3)c2CCN1C(=O)c1ccncn1` (stereo not drawn) was tested. Which “Percent Effect” value did it give?
**A.** The value was -7.229%.

**Q.** How did the “Percent Effect” value turn out when `COc1ccc(F)cc1CSCC(=O)N(CCC#N)CCC#N` was run?
**A.** The value was -2.312%.

**Q.** How did the “Percent Effect” value turn out when `N#Cc1ccsc1C(=O)N1CCCCC1Cn1cccn1` (stereo not drawn) was run?
**A.** Its value is -3.499%.

**Q.** With `CCc1ncnc2c1CCN(Cc1nccs1)CC2.O=C(O)C(F)(F)F` as the compound, how does the “Percent Effect” value read?
**A.** Its value is 16.77%.

**Q.** `CC(C)c1nc2oc(C(=O)N3CCOCC3)c(N)c2c2c1CCCC2` was tested. Which “Percent Effect” value did it give?
**A.** The value was 100.5%.

**Q.** For `CCc1n[nH]c(C2CN(CC(=O)N(C)Cc3ccco3)CCO2)n1` (stereo not drawn), which “Percent Effect” value is on record?
**A.** Its value is -22.35%.

**Q.** `c1cc(-c2ccc(CN3CCCC4(CCNC4)C3)s2)[nH]n1` (stereo not drawn) was tested. Which “Percent Effect” value did it give?
**A.** The value was 24.12%.

**Q.** Which “Percent Effect” value does the source give for `c1cnn(CC2CN(CCCOc3ccc4c(c3)OCO4)CCO2)c1` (stereo not drawn) here?
**A.** The value was 1.566%.

**Q.** `CCOCC(=O)N1CSCC1C(=O)N(C)Cc1ccco1` (stereo not drawn) was tested. Which “Percent Effect” value did it give?
**A.** Its value is 113.6%.

**Q.** Which “Percent Effect” value does the source give for `COCCNc1nc(C2CCCC2)nc2c1CCNCC2` here?
**A.** Its value is 12.56%.

**Q.** `CN1CCN(Cc2cnc3n2CCN(C(=O)N2CCCC2)C3)CC1` was tested. Which “Percent Effect” value did it give?
**A.** Its value is -14.55%.

**Q.** How did the “Percent Effect” value turn out when `Fc1ccccc1OC1CCN(CCn2cc3ccccc3n2)CC1` was run?
**A.** The value was 96.15%.

**Q.** For `CC(C)[C@H]1COC(=O)N1CC(=O)N1CCCN(C(=O)c2ccoc2)CC1`, which “Percent Effect” value is on record?
**A.** Its value is -24.24%.

**Q.** With `CC(C)(O)CN1CCN(C(=O)c2sccc2C2CC2)CC1` as the compound, how does the “Percent Effect” value read?
**A.** Its value is -8.363%.

**Q.** `Cn1c2ccccc2c2ncn(CCN3CCOCC3)c(=O)c21` was tested. Which “Percent Effect” value did it give?
**A.** The value was 100.8%.

**Q.** For `CN(C)c1cc(C2CCCN2)ccn1` (stereo not drawn), which “Percent Effect” value is on record?
**A.** Its value is 114.7%.

**Q.** With `Cc1nnc([C@]23COC[C@H]2CN(S(=O)(=O)c2cccnc2)C3)o1.O=C(O)C(F)(F)F` as the compound, how does the “Percent Effect” value read?
**A.** The value was 103.4%.

**Q.** How did the “Percent Effect” value turn out when `Cc1nn(C)c(Oc2cccnc2)c1NC(=O)C1CCCO1` (stereo not drawn) was run?
**A.** Its value is 5.234%.

**Q.** Which “Percent Effect” value does the source give for `Cc1cnn(CCNCc2nnc(-c3occc3C)o2)c1` here?
**A.** Its value is 122.9%.

**Q.** How did the “Percent Effect” value turn out when `Cc1nc(N2CCCC2)nc2c1CN(C(C)C)CC2.O=C(O)C(F)(F)F` was run?
**A.** The value was -22.93%.

**Q.** `COc1ccccc1C1CNC(=O)c2nc(-c3cnn(C)c3)[nH]c2C1` (stereo not drawn) was tested. Which “Percent Effect” value did it give?
**A.** The value was -3.18%.

**Q.** How did the “Percent Effect” value turn out when `CC(C)Cc1ncc(CNc2cnccc2CO)s1` was run?
**A.** The value was 2.618%.

**Q.** How did the “Percent Effect” value turn out when `Cc1nc(CNC(=O)NC2CC(C)(C)OC2(C)C)sc1C` (stereo not drawn) was run?
**A.** The value was -0.2444%.

**Q.** With `O=C(O)c1nnn(Cc2cccc(C(F)(F)F)c2)c1-c1ccccn1` as the compound, how does the “Percent Effect” value read?
**A.** Its value is 11.55%.

**Q.** Which “Percent Effect” value does the source give for `Cc1cnn(C2CCCN(C(=O)CCc3cscn3)C2)c1` (stereo not drawn) here?
**A.** Its value is 115.3%.

**Q.** `Cn1cccc1C(=O)NCc1cnc2n1CCN(C(=O)c1ccoc1)C2` was tested. Which “Percent Effect” value did it give?
**A.** Its value is -3.453%.

**Q.** `CC(C)NC(=O)NCc1cc(-c2ccco2)n(CC(F)(F)F)n1` was tested. Which “Percent Effect” value did it give?
**A.** The value was 112.4%.

**Q.** For `COc1c(CNCc2ccnc(N3CCCC3)c2)c(C)nn1C`, which “Percent Effect” value is on record?
**A.** Its value is 5.629%.

**Q.** With `CN(C)CCOCc1cncc2c1CCN(C(=O)C1CCOCC1)C2.O=C(O)C(F)(F)F.O=C(O)C(F)(F)F` as the compound, how does the “Percent Effect” value read?
**A.** Its value is 112.9%.

**Q.** `Cc1noc([C@H]2C[C@@H]3CCN(c4nnc(C)s4)C[C@H]3O2)n1.O=C(O)C(F)(F)F` was tested. Which “Percent Effect” value did it give?
**A.** Its value is 107.3%.

**Q.** With `Cc1ccc(-c2nnc(CN3CCOC(Cn4cccn4)C3)o2)cc1` (stereo not drawn) as the compound, how does the “Percent Effect” value read?
**A.** Its value is -8.169%.
